Assay [1] in a line: qHTS for Inhibitors of Ubiquitin-specific Protease USP2a Using CHOP2 as the Reporter: Cytotox Assay (AID 652170). Further: nearly all actives have a fitted effect of over 70% in size. Further: potency means the concentration at half of the fitted maximal effect. In outline: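 Cytotoxicity read as ATP luminescence (CellTiter-Glo) after 72 hr compound treatment at 37 deg C. Cells: HCT116, 600/well in DMEM plus 10% FBS. Normalization between DMSO-treated cells and cell-free wells.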
(qHTS replaces the single test concentration by a dilution series.)

The target of assay [2] is Ubiquitin carboxyl-terminal hydrolase 2 (Homo sapiens) (UniProt O75604). The experiment in a line: qHTS for Inhibitors of Ubiquitin-specific Protease USP2a Using CHOP2 as the Reporter: K484 Substrate (AID 652173).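 Further: cleavage of internally quenched K48 di-ubiquitin substrate measured as rising fluorescence over time; potency means the concentration at half of the fitted maximal effect; nearly all actives have a fitted effect of over 70% in size.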 An outline of the steps:
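Kinetic fluorescence (Ex 525/Em 598) tracked cleavage of an internally quenched K48 di-ubiquitin substrate, added as a 100 nM solution. The enzyme was added as a 5 nM USP2 solution before compound pinning, with no-enzyme controls. Buffer: Tris pH 8, beta-mercaptoethanol, CHAPS.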

The target of assay [3] is Calcium and integrin-binding protein 1 (Homo sapiens) (UniProt Q99828). Put plainly: Primary qHTS for Identification of Calcium Integrin Binding Protein 1 (CIB1) Competitor (AID 1508620).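 Further: GST tagged CIB1 binding a fluorescein labelled alphaIIb integrin peptide tracer; top concentration of the series differs between compounds.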 An outline of the steps:
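Fluorescence polarization competition: GST-tagged CIB1 (1 uM final) preincubated with compound 15 min at room temperature, then FITC-labelled alphaIIb peptide (100 nM final) added. After 15 min at room temperature, polarization read at Ex 480/Em 540.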

SMILES strings stand for the structures. Inconclusive results are not listed. The source made the active and inactive calls. The call rests on the fitted dose curve; in most records, active means well fitted curve in the direction sought with a large enough effect; inconclusive means small, poorly fitted or top-dose-only effect, or another doubt; inactive means no such curve, though single readings can be large; an effect the other way counts as inactive or inconclusive.

From PubChem BioAssay (NCATS) come the findings set out here.

Ubiquitin carboxyl-terminal hydrolase 2 (Homo sapiens), sequence (O75604 whole entry, looked up): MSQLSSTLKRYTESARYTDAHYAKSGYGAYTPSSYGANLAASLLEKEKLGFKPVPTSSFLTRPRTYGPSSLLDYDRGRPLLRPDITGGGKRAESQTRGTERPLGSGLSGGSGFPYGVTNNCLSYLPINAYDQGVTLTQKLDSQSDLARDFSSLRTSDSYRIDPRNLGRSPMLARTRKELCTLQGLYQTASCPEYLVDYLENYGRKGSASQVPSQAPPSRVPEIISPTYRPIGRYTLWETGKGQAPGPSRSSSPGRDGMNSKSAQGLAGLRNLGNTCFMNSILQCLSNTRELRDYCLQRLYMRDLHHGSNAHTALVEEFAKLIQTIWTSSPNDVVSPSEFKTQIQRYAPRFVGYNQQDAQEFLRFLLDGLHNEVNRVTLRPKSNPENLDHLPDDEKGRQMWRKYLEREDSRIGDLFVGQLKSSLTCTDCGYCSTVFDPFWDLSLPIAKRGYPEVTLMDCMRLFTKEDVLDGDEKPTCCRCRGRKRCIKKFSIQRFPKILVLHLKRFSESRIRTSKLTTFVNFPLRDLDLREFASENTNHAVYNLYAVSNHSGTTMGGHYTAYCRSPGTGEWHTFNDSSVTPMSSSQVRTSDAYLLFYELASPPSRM
Calcium and integrin-binding protein 1 (Homo sapiens), sequence (Q99828 whole entry, looked up): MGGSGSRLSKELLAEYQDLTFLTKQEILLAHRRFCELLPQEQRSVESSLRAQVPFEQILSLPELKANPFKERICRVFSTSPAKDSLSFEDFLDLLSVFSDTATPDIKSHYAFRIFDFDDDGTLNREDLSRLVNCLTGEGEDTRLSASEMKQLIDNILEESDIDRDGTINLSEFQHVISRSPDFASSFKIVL

Turning to `Cc1ccc(-c2cc(C(=O)Nc3ccc(S(=O)(=O)Nc4ccc(C#N)cc4)cc3)c3ccccc3n2)cc1C`, the Potency result in assay [1] and in assay [3] was “inactive” in each case. In addition, the Potency in assay [2] is 3.06 µM (active).

On to `Cc1ccc(S(=O)(=O)Nc2cc(C(=O)Nc3nc(-c4ccccc4)cs3)ccn2)cc1`, for which, in assay [2], the Potency was 6.85 µM (active). Also, the Potency result in assay [3] was “inactive”.

Regarding `COc1ccccc1NC(=O)c1cc(-c2ccc(C)c(C)c2)nc2ccccc12`, the Potency entry in assay [1] and in assay [3] was “inactive” throughout. Besides, in assay [2], the Potency was 10.9 µM (active).

With `Cc1ccc(S(=O)(=O)Nc2ccc(C(=O)Nc3nc(-c4ccc(Cl)cc4)cs3)cc2)cc1`, the Potency in assay [2] is 3.06 µM (active). Moreover, in assay [3], the Potency entry is “inactive”.

Consider `Cc1ccc(-c2cc(C(=O)Nc3cccc4ccccc34)c3ccccc3n2)cc1C`, for which the Potency result in assay [1] and in assay [3] was “inactive” in each case. The Potency in assay [2] is 17.2 µM (active).

With `COc1cc(Cl)ccc1C(=O)Nc1nc(-c2ccccc2)cs1`, the Potency entry in assay [1] and in assay [3] was “inactive” throughout. Further, in assay [2], the Potency was 13.7 µM (active).

Turning to `Cc1ccc(S(=O)(=O)Nc2ccccc2C(=O)Nc2ccc(-c3ccccc3)nn2)cc1`, the Potency in assay [2] was 3.85 µM (active). Besides, the Potency entry in assay [3] was “inactive”.

For the compound `Cc1ccc(S(=O)(=O)Nc2ccc(C(=O)Nc3nc(-c4ccccc4)cs3)c(Cl)c2)cc1`, the figures for the Potency in assay [1] and in assay [2] were 14.8 µM (active) and 1.93 µM (active), respectively. For the same compound, in assay [3], the Potency entry is “inactive”.

Take `COc1cc(NS(=O)(=O)c2ccc(C)cc2)ccc1C(=O)Nc1nc(-c2ccccc2)cs1`: the Potency in assay [2] is 2.73 µM (active). In assay [3], the Potency entry was “inactive”.

In the case of `O=C(Cc1ccc2ccccc2c1)Nc1ccc(S(=O)(=O)Nc2nccs2)cc1`, the Potency in assay [2] is 12.2 µM (active). The Potency result in assay [3] is “inactive”.

For the compound `Cc1ccc(-c2cc(C(=O)Nc3ccc(S(=O)(=O)N(C)C)cc3)c3ccccc3n2)cc1C`, the Potency in assay [2] was 4.32 µM (active). For the same compound, in assay [3], the Potency entry is “inactive”.

Regarding `Cc1ccc(-c2cc(C(=O)Nc3ccccc3Cl)c3ccccc3n2)cc1C`, the Potency entry in assay [1] and in assay [3] was “inactive” in each case. Also, the Potency in assay [2] was 13.7 µM (active).

As for `Cc1ccc(S(=O)(=O)Nc2ccccc2C(=O)Nc2nc(-c3ccccc3)co2)cc1`, the Potency in assay [1] was 5.9 µM (active); in assay [2], 2.73 µM (active). For the same compound, the Potency entry in assay [3] is “inactive”.

`Cc1ccc(S(=O)(=O)Nc2cncc(C(=O)Nc3nc(-c4ccccc4)cs3)c2)cc1`: the Potency entry in assay [1] and in assay [3] was “inactive” throughout. The Potency in assay [2] was 6.85 µM (active).

Consider `O=C(Nc1nc(-c2ccccc2)cs1)c1ccccc1[N+](=O)[O-]`, for which the Potency in assay [2] is 12.2 µM (active). Moreover, the Potency entry in assay [3] was “inactive”.

Consider `Cc1ccc(-c2cc(C(=O)NCc3ccccc3)c3ccccc3n2)cc1C`, for which the Potency result in assay [1] and in assay [3] was “inactive” throughout. For the same compound, the Potency in assay [2] is 13.7 µM (active).

For the compound `Cc1ccc(S(=O)(=O)Nc2ccccc2C(=O)Nc2cccc(-c3ccccc3)c2)cc1`, the Potency in assay [1] was 16.6 µM (active); in assay [2], 2.17 µM (active). Further, the Potency result in assay [3] is “inactive”.

Take `COC(=O)c1ccccc1C(=O)Nc1nc(-c2ccccc2)cs1`: the Potency in assay [2] is 30.6 µM (active). The Potency result in assay [3] is “inactive”.

As for `COc1cc(NS(=O)(=O)c2ccc(C)cc2)cc(C(=O)Nc2nc(-c3ccccc3)cs2)c1`, the Potency in assay [2] is 2.43 µM (active). For the same compound, in assay [3], the Potency result is “inactive”.

`Cc1ccc(-c2cc(C(=O)Nc3ccc(-n4cccn4)cc3)c3ccccc3n2)cc1C`: the Potency in assay [2] is 8.63 µM (active). In addition, the Potency result in assay [3] is “inactive”.

For `COc1ccc(C(=O)Nc2nc(-c3ccccc3)cs2)cc1NS(=O)(=O)c1ccc(C)cc1`, the Potency result in assay [1] and in assay [3] was “inactive” throughout. Moreover, the Potency in assay [2] is 3.06 µM (active).

With `Cc1ccc(-c2cc(C(=O)Nc3ccc(S(N)(=O)=O)cc3)c3ccccc3n2)cc1C`, the Potency result in assay [1] and in assay [3] was “inactive” throughout. Moreover, the Potency in assay [2] is 7.69 µM (active).

Turning to `Cc1ccc(S(=O)(=O)Nc2ccccc2C(=O)Nc2ccc(-c3ccccc3)nc2)cc1`, the Potency in assay [1] was 20.9 µM (active); in assay [2], 4.85 µM (active). Also, the Potency result in assay [3] was “inactive”.

In the case of `Cc1ccc(-c2cc(C(=O)Nc3ccn[nH]3)c3ccccc3n2)cc1C`, the Potency entry in assay [1] and in assay [3] was “inactive” throughout. The Potency in assay [2] was 27.3 µM (active).

Consider `Cc1ccc(S(=O)(=O)Nc2cc(C(=O)Nc3nc(-c4ccccc4)cs3)ccc2Cl)cc1`, for which the Potency entry in assay [1] and in assay [3] was “inactive” each time. The Potency in assay [2] is 2.17 µM (active).

As to `Cc1ccc(-c2cc(C(=O)Nc3nc4ccccc4s3)c3ccccc3n2)cc1C`, the Potency result in assay [1] and in assay [3] was “inactive” each time. Further, the Potency in assay [2] was 21.7 µM (active).

Turning to `Cc1ccc(NS(=O)(=O)c2ccccc2C(=O)Nc2nc(-c3ccccc3)cs2)cc1`, the Potency in assay [2] is 3.43 µM (active). Also, the Potency result in assay [3] is “inactive”.

For `COc1ccc(Cl)cc1C(=O)Nc1nc(-c2ccccc2)cs1`, the Potency result in assay [1] and in assay [3] was “inactive” each time. Moreover, the Potency in assay [2] is 9.68 µM (active).

Take `Cc1ccc(S(=O)(=O)Nc2ccccc2C(=O)Nc2ccc(-c3ccccc3)cc2)cc1`: the Potency in assay [2] is 2.43 µM (active). Besides, in assay [3], the Potency result was “inactive”.

`Cc1ccc(S(=O)(=O)Nc2ccccc2C(=O)Nc2nc(-c3ccccc3)c(C)s2)cc1`: in assay [2], the Potency was 1.93 µM (active). Also, in assay [3], the Potency result is “inactive”.

As for `Cc1ccc(S(=O)(=O)Nc2ccc(F)cc2C(=O)Nc2nc(-c3ccccc3)cs2)cc1`, in assay [2], the Potency is 1.93 µM (active). Besides, the Potency entry in assay [3] was “inactive”.

Regarding `COc1cccc(NS(=O)(=O)c2ccc(C)cc2)c1C(=O)Nc1nc(-c2ccccc2)cs1`, the Potency entry in assay [1] and in assay [3] was “inactive” each time. In addition, the Potency in assay [2] was 4.32 µM (active).

With `Cc1ccc(-c2cc(C(=O)Nc3ccc(-n4cncn4)cc3)c3ccccc3n2)cc1C`, the Potency result in assay [1] and in assay [3] was “inactive” each time. Also, the Potency in assay [2] was 7.69 µM (active).

Turning to `Cc1ccc(-c2cc(C(=O)N(C)c3ccccc3)c3ccccc3n2)cc1C`, the Potency result in assay [1] and in assay [3] was “inactive” each time. In addition, in assay [2], the Potency is 21.7 µM (active).

As to `Cc1ccc(S(=O)(=O)Nc2cccc(C(=O)Nc3nc(-c4ccccc4)cs3)c2Cl)cc1`, the Potency in assay [1] was 11.8 µM (active); in assay [2] it was 3.43 µM (active). Besides, the Potency entry in assay [3] is “inactive”.

Consider `Cc1ccc(-c2cc(C(=O)Nc3ccccc3C)c3ccccc3n2)cc1C`, for which the Potency result in assay [1] and in assay [3] was “inactive” throughout. Also, the Potency in assay [2] was 21.7 µM (active).

`O=C(Nc1ccc(S(=O)(=O)Nc2nccs2)cc1)C1CCC2(CCC2)CC1`: the Potency entry in assay [1] and in assay [3] was “inactive” each time. Besides, in assay [2], the Potency is 24.3 µM (active).
